Assay results reported in the supplement of paper PMC8728848.
About 410 targets per protein were measured; listed, in parts, are those with the strongest signals and a random draw of the rest.

Key:
Assay in all cases: glycan array binding signal (z-score within array); higher = stronger binding
Details in all cases: glycan notation: IUPAC condensed, linker removed
Gal3S(b1-3)GalNAc = target: Gal3S(b1-3)GalNAc
Outline: (§1)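 The binding signal is a Z-score computed within each array. Data were drawn from 3228 arrays in the Consortium for Functional Glycomics database, restricted to those with a known protein sequence. Scores were averaged over arrays of the same protein sequence at different concentrations or buffers, and over linkers, and negative values can be taken as non-binding.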

Gal6S(b1-4)Glc = target: Gal6S(b1-4)Glc
Outline: as §1

[1] = target: GalNAc(b1-4)GlcNAc(b1-2)Man
Outline: as §1

Glc(b1-6)Glc = target: Glc(b1-6)Glc
Outline: as §1

[2] = target: GlcNAc(a1-4)Gal(b1-4)GlcNAc
Outline: as §1

GlcNAc(b1-3)Man = target: GlcNAc(b1-3)Man
Outline: as §1

Kdn(a2-3)Gal(b1-4)Glc = target: Kdn(a2-3)Gal(b1-4)Glc
Outline: as §1

Kdn(a2-3)Gal(b1-4)GlcNAc = target: Kdn(a2-3)Gal(b1-4)GlcNAc
Outline: as §1

[3] = target: Man(a1-2)Man(a1-3)[Man(a1-2)Man(a1-6)]Man
Outline: as §1

Man(a1-3)[Man(a1-6)]Man = target: Man(a1-3)[Man(a1-6)]Man
Outline: as §1

[4] = target: Man(a1-3)[Man(a1-6)]Man(a1-6)[Man(a1-2)Man(a1-3)]Man(b1-4)GlcNAc(b1-4)GlcNAc
Outline: as §1

MurNAc(b1-4)GlcNAc = target: MurNAc(b1-4)GlcNAc
Outline: as §1

Neu5Ac(a2-3)Gal = target: Neu5Ac(a2-3)Gal
Outline: as §1

[5] = target: Neu5Ac(a2-3)Gal(b1-3)GalNAc(b1-3)Gal(a1-4)Gal(b1-4)Glc
Outline: as §1

[6] = target: Neu5Ac(a2-3)Gal(b1-3)GlcNAc(b1-2)Man(a1-3)[GlcNAc(b1-4)][Neu5Ac(a2-3)Gal(b1-3)GlcNAc(b1-2)Man(a1-6)]Man(b1-4)GlcNAc(b1-4)GlcNAc
Outline: as §1

[7] = target: Neu5Ac(a2-3)Gal(b1-4)GlcNAc(b1-3)Gal
Outline: as §1

[8] = target: Neu5Ac(a2-3)Gal(b1-4)GlcNAc(b1-3)Gal(b1-4)GlcNAc(b1-3)Gal(b1-4)GlcNAc(b1-2)Man(a1-3)[Neu5Ac(a2-3)Gal(b1-4)GlcNAc(b1-3)Gal(b1-4)GlcNAc(b1-3)Gal(b1-4)GlcNAc(b1-2)Man(a1-6)]GalNAc
Outline: as §1

[9] = target: Neu5Ac(a2-3)Gal(b1-4)[Fuc(a1-3)]GlcNAc(b1-3)GalNAc
Outline: as §1

[10] = target: Neu5Ac(a2-3)[GalNAc(b1-4)]Gal(b1-4)Glc
Outline: as §1

[11] = target: Neu5Ac(a2-6)Gal(b1-4)GlcNAc(b1-2)Man(a1-3)[Neu5Ac(a2-6)Gal(b1-4)GlcNAc(b1-2)Man(a1-6)]Man(b1-4)GlcNAc(b1-4)GlcNAc
Outline: as §1

[12] = target: Neu5Ac(a2-6)Gal(b1-4)GlcNAc(b1-3)Gal(b1-4)GlcNAc(b1-3)[Neu5Ac(a2-6)Gal(b1-4)GlcNAc(b1-3)Gal(b1-4)GlcNAc(b1-6)]GalNAc
Outline: as §1

[13] = target: Neu5Ac(a2-6)Gal(b1-4)GlcNAc(b1-3)[Neu5Ac(a2-6)Gal(b1-4)GlcNAc(b1-6)]GalNAc
Outline: as §1

[14] = target: Neu5Ac(a2-6)GalNAc(b1-4)GlcNAc6S
Outline: as §1

[15] = target: Neu5Ac(a2-6)GlcNAc(b1-4)GlcNAc(b1-4)GlcNAc
Outline: as §1

[16] = target: Neu5Ac(a2-8)Neu5Ac(a2-3)Gal(b1-4)Glc
Outline: as §1

[17] = target: Neu5Ac(a2-8)Neu5Ac(a2-3)Gal(b1-4)GlcNAc
Outline: as §1

[18] = target: Neu5Ac(a2-8)Neu5Ac(a2-8)Neu5Ac(a2-3)Gal(b1-4)Glc
Outline: as §1

[19] = target: Neu5Gc(a2-3)Gal(b1-4)GlcNAc
Outline: as §1

B1: CPA (Cicer arietinum) (protein)
chain: MAFSYLNLVLVTLTTLFFLQTTKVKSQKSVSFHITNFTISRPSITLQGTAEFLPNVLLLNDIEHPVFVVGRALYSKPITLWNNKTGKVASFVTSFTFDVQDLKKTVPGHGLVFFLAPSGSEIPFSSDGGNLGVVDGKNAFNRFVGVEFDNFVNSWDPKYSHVGINVNSLISTKTVKWNRVSGELVKVSIVYDSVSTTLTVIVTYKNGQISILSQLVDLKAVLPDTVNIGFSASTTLVSPRQLHNIHSWSFTSTFET
For B1, the “glycan array binding signal (z-score)” value (Gal3S(b1-3)GalNAc) was -0.183, the “glycan array binding signal (z-score)” value (Gal6S(b1-4)Glc) was 0.138 and the “glycan array binding signal (z-score)” value [1] was 1.55. The “glycan array binding signal (z-score)” value (Glc(b1-6)Glc) was -0.614, the “glycan array binding signal (z-score)” value [2] was 2.25 and the “glycan array binding signal (z-score)” value (GlcNAc(b1-3)Man) was -0.558. For the same binder, the “glycan array binding signal (z-score)” value (Kdn(a2-3)Gal(b1-4)Glc) was -0.762, the “glycan array binding signal (z-score)” value (Kdn(a2-3)Gal(b1-4)GlcNAc) was -0.585 and the “glycan array binding signal (z-score)” value [3] was -0.461. For the same binder, the “glycan array binding signal (z-score)” value (Man(a1-3)[Man(a1-6)]Man) was -0.635, the “glycan array binding signal (z-score)” value [4] was 4.19 and the “glycan array binding signal (z-score)” value (MurNAc(b1-4)GlcNAc) was 0.406. For the same binder, the “glycan array binding signal (z-score)” value (Neu5Ac(a2-3)Gal) was -0.529, the “glycan array binding signal (z-score)” value [5] was -0.601 and the “glycan array binding signal (z-score)” value [6] was -0.065. The “glycan array binding signal (z-score)” value [7] was -0.66, the “glycan array binding signal (z-score)” value [8] was 6.81 and the “glycan array binding signal (z-score)” value [9] was -0.322. For the same binder, the “glycan array binding signal (z-score)” value [10] was -0.34, the “glycan array binding signal (z-score)” value [11] was -0.503 and the “glycan array binding signal (z-score)” value [12] was 3.34. For the same binder, the “glycan array binding signal (z-score)” value [13] was -0.588, the “glycan array binding signal (z-score)” value [14] was -0.452 and the “glycan array binding signal (z-score)” value [15] was 2.61. For the same binder, the “glycan array binding signal (z-score)” value [16] was -0.501, the “glycan array binding signal (z-score)” value [17] was -0.647 and the “glycan array binding signal (z-score)” value [18] was -0.579. For the same binder, the “glycan array binding signal (z-score)” value [19] was -0.402.
